# In the library only some 7.2% were active in any assay of this set; here they are far more common.
# Marburg entry inh = Marburg virus entry inhibition; Marburg virus pseudotyped entry inhibition, cell reporter; Potency, µM (series often up to 37.8 µM), for inactives: at the top dose activity change, negative = inhibition, most hits filed as inhibitors; 300,000 tested, 1.8% active; calls by dose curve; tested in HEK293 cells
# RE007 growth inh = less growth of the S. pombe RE007 Vpr strain. S. pombe RE007 Vpr strain, BacTiter-Glo ATP luminescence, 24 h. Potency, µM (doses to about 92.2 µM), without a hit: top-dose activity change, negative = less growth, actives largely listed as inhibitors. 360,000 tested, 0.21% active; active = well fitted falling curve with a large enough effect; inconclusive = small, poorly fitted or top-dose-only effect; inactive = no such curve, though single readings can be large or run the other way; note: nearly all actives have a fitted effect of over 50% in size
#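 Fission yeast strain RE007, carrying one chromosomally integrated HIV-1 vpr copy, was seeded at OD 0.01 in PMG+AL medium with 23 nL pinned compound. After 24 h at 30 °C and 99% humidity, viability was read by BacTiter-Glo luminescence.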
# FMDV antiviral = antivirals against foot and mouth disease virus | FMDV antiviral cell-based qHTS | Potency, µM (top dose mostly 57.9 µM), inactives show at the top dose activity change, negative = inhibition, hits mostly inhibitors | 410,000 tested, 1.2% active | AID 1159524; calls by dose curve; tested in HEK293T cells; note: read-out not given here; nearly all actives have a fitted effect of over 45% in size
# Lassa entry inh = blocks Lassa virus binding to or entry into cells; Lassa virus pseudotype entry inhibition, cell reporter; Potency, µM (series often up to 37.9 µM), for the others: at the top dose activity change, negative = inhibition, actives largely listed as inhibitors; 300,000 tested, 1.2% active; calls by dose curve; tested in HEK293 cells; note: nearly all actives have a fitted effect of over 50% in size
# HCV inhibitor = inhibitors of hepatitis C virus infection; Huh7.5.1 HCVcc-Cre infection, luciferase reporter, 44 h; Potency, µM (highest dose often 41.8 µM), for the others: at the top dose activity change, negative = inhibition, hits mostly inhibitors; 340,000 tested, 3.4% active; AID 651820
#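 HCVcc-Cre virus at an moi near 0.5 was added right after compound to cells cultured 4 h from seeding (1,000 cells/well). Luciferase activity was determined 44 h later, 15 min after substrate addition at RT.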
# Sm TGR block = blocks Schistosoma mansoni thioredoxin glutathione reductase. Q962Y6. 360,000 tested, 3% active. AID 485364. Potency, µM (top dose mostly 114 µM), for inactives: top-dose activity change, negative = inhibition, usual class: inhibitors. purified TGR, DTNB reduction, TNB absorbance 405 nm; note: nearly all actives have a fitted effect of over 60% in size
#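 First, TGR (20 nM dispensed) and NADPH were mixed with compound. Second, a 15 min room-temperature incubation followed. Third, further NADPH and then DTNB were added to start the reaction. Finally, TNB absorbance was monitored kinetically.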
# * = called active by the depositor; ? = inconclusive; . = not tested or not shown; [ ] = dose if it differs, or a comment. Unless noted, calls come from the whole dose curve; as a rule, active = well fitted curve in the direction sought with a large enough effect; inconclusive = small, poorly fitted or top-dose-only effect, or another doubt; inactive = no such curve, though single readings can be large; an effect the other way counts as inactive or inconclusive. % is set by controls: 0 for no effect and ±100 for the full control effect; potency is the fitted concentration of half-maximal effect.
SMILES,Marburg entry inh,RE007 growth inh,FMDV antiviral,Lassa entry inh,HCV inhibitor,Sm TGR block
COc1ccc(-c2cc(C(F)(F)F)nc(N3CCN(C)CC3)n2)cc1OC,12µM*,-10%,?,-27%,?,-23%
Cc1ccc(S(=O)(=O)N(CC(=O)N2CCOCC2)c2ccccc2F)cc1,24%[46.1 µM],-6%,32%,?,16%,0%
CC(=O)N(C)c1ccc(NC(=S)Nc2ccccc2)cc1,13%,5%,38%,0%,18%,-32%
CN(C)c1cc(N/N=C/c2ccc(Cl)cc2)nc(N(C)C)n1,?,-23%,-13%,12µM*,7.1µM*,4%
Cc1ccc(-n2nnnc2SCC(=O)Nc2ccccc2N2CCCCC2)cc1C,13µM*,2%,-1%,?,10µM*,0%
Cc1c(C(=O)N(C)c2cccc(C(F)(F)F)c2)sc2nc3n(c(=O)c12)CCCCC3,.,.,-27%,4%[46.1 µM],.,10µM*
C[C@@]1(CO)[C@H](O)CC[C@@]2(C)[C@H]1CC[C@H]1C[C@@H]3C[C@@]12CC[C@]3(O)CO,0.52µM*,.,-19%[97.4 µM],?,-20%[8.37 µM],9%
COc1ccccc1CCNc1ncnc2sc(C(=O)N3CCCN(C=O)CC3)c(C)c12,.,.,-26%,.,.,.
CCOc1ccc(CNC(=O)CN2C(=O)CSc3c2c(C)nn3-c2ccccc2)cc1,.,.,-19%,-16%[46.1 µM],.,0%
COc1ccc(-n2c(=O)c3c4c(sc3n(CC(=O)NC3CCCC3)c2=O)CCCC4)c(OC)c1,.,-7%,5%,.,2%,9%
COc1ccccc1N1CCN(C(=O)c2ccc3[nH]c4c(c3c2)CC(C)CC4)CC1 (configuration not stated),?,-8%,?,?,11µM*,-9%
O=c1nc2sc3ccccc3n2c(=O)n1-c1cccc(Cl)c1,?,2%,72%,?,11µM*,0%
CS(=O)(=O)N1CCC[C@@]2(CCN(C(c3ccccc3)c3ccccc3)C2)C1,.,.,-9%,.,.,.
COc1ccccc1CNC(=O)CN1C(=O)CSc2ccc(S(=O)(=O)N3CCCCC3)cc21,.,.,12%,12%[46.1 µM],.,1%
CC1CC(C)CN(C(C)C(=O)Nc2cc(S(=O)(=O)N3CCCCC3)ccc2Cl)C1 (configuration not stated),-11%[46.1 µM],2%,-24%,?,14%,.
COc1ccccc1N1CCN(C(=O)CSc2nnc3n2C(C)(C)Cc2ccccc2-3)CC1,?,14%,16µM*,?,6.3µM*,-1%
CN(C)c1ccc(C=C2C=C(c3ccccc3)OC2=O)cc1,.,-20%,28%,.,.,.
CCOC(=O)c1c(-c2ccccc2Cl)cn2ccccc12,?,-18%,-6%,13µM*,?,4%
CCOc1ccc(CC(=NCCc2ccccc2)C2=C(O)CC(C)(C)CC2=O)cc1OCC,31%,-14%,?,?,-10%,?
O=S(=O)(CCc1ccncc1)Cc1ccc2c3c(cccc13)CC2,.,1%,-12%,.,-24%,40µM*
Cn1c(C(=O)NCc2cccs2)cc2oc3ccccc3c21,0.45µM*,-7%,12%,0.5µM*,?,8%
CCOCCCNC(=O)c1cc2c(=O)n(CC)c3ccccc3c2s1,.,4%,0%,.,?,-6%
COc1ccc(-c2nc3sc(CCNC(=O)c4ccco4)c(C)n3n2)cc1,.,.,19%,-4%[46.1 µM],.,8%
COC(=O)[C@@]1(Cc2ccc(OC)cc2)[C@@H]2C(=CC(=O)[C@H]2CC(=O)C(=O)N2CCCC2)CN1C(=O)c1ccccc1,?,-10%,16µM*,?,-11%,?
O=C(NCC(c1ccc2c(c1)OCO2)N1CCN(c2ccccc2)CC1)C(=O)Nc1ccc(F)cc1 (configuration not stated),.,.,46%,23%[46.1 µM],.,3%
SMILES,Marburg entry inh,RE007 growth inh,FMDV antiviral,Lassa entry inh,HCV inhibitor,Sm TGR block
COC(=O)c1ccc(COC(=O)c2ccc(CS(=O)(=O)c3ccc(C)cc3)cc2)cc1,4%,9%,5%,-4%,4%,6%
O=C(NCCO)c1ccc2nc(-c3ccco3)c(-c3ccco3)nc2c1,1%,-19%,-10%,8%,1%,1.8µM*
OCCCc1nc2n(n1)C(c1cccs1)C=C(c1ccccc1)N2 (configuration not stated),7%,.,.,.,.,?
COc1ccc(F)cc1C(=O)C1CCCN(Cc2cccn2-c2ccccn2)C1 (configuration not stated),?,-2%,-29%,10µM*,?,-8%
N#CCCN(Cc1ccccc1)C(CCc1ccccc1)C(=O)NC1CCCCC1 (configuration not stated),.,-7%,9%,.,.,.
CC1=C(n2nnc3ccccc32)C(c2ccccc2)C(C#N)=C(N)O1 (configuration not stated),.,-1%,0%,.,-4%,35µM*
Cc1cc(C)cc(NC(=O)CSc2nc(-c3cccc(Cl)c3)nc3c2Cc2c(CO)cnc(C)c2O3)c1,.,.,-14%,-3%[46.1 µM],.,35µM*
